Reference: PubChem BioAssay AID463190 (Sanford-Burnham Center for Chemical Genomics, 2010)
Several values for one entry are separate records, joined by “and”; a condition that tells them apart may be missing. Equal entries are not always repeated. The campaign covered roughly 330,000 compounds. About 7,300 (2.2%) were called active. The sample holds actives, similar compounds and a random draw of the others, so the mix is not that of the screen.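 The calls were made as follows: active = inhibition of at least 40%; inactive = the rest.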

Assay: growth inhibitors of tim10-1 mutant yeast, primary screen, luminescence, uHTS (AID 463190);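 also: mutant grown at 25 °C; 0% = DMSO wells with yeast and 100% = wells holding no yeast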
Details: S. cerevisiae tim10-1 ts strain growth, BacTiter-Glo, 24 h; at 20 µM; hits give high values

inhibition, inactive:
Cc1cccc(C2=N/C(=C/c3cccs3)C(=O)O2)c1 31.5%, Cc1cccc(C(=O)N2CCC(c3nc4ccccc4s3)CC2)c1 20.6%, CCN(CC)S(=O)(=O)c1cc(C(=O)Nc2cc(S(=O)(=O)N3CCOCC3)ccc2N2CCCC2)ccc1F 3.43%, CS(=O)(=O)c1ccc(C(=O)OCC(=O)NNC(=O)COc2ccc(Cl)cc2)cc1 -15.1%, Cc1cc(OC(=O)c2c(Cl)cccc2Cl)nc(C)n1 35%, CC(Oc1cccc(NC(=O)c2cccs2)c1)C(=O)c1ccccc1 (stereo unspecified) 27.6%, O=C(CSc1ncn[nH]1)Nc1ccc(Br)cc1Br -12.6%, O=C(NCCN1C(=O)S/C(=C\c2cccnc2)C1=O)c1ccc(S(=O)(=O)N2CCCC2)cc1 18.6%, COc1ccc(N2CCN(C(=O)c3ccc4c(Cl)c5c(nc4c3)CCCC5)CC2)cc1 -0.417%, COC(=O)c1cc(NC(=O)c2nn(C)c(=O)c3ccccc23)cc(C(=O)OC)c1 13.9%, Cc1ccccc1C(=O)N1CCC(C(=O)Oc2ccc(C#N)cc2)CC1 -2.27%, O=C1CCc2cc(S(=O)(=O)Nc3ccc(C(F)(F)F)cc3)cc3c2N1CC3 4.21%, N/C(=N\S(=O)(=O)c1cc(C(F)(F)F)cc(C(F)(F)F)c1)c1cccs1 5.1%, Cn1c(=O)c2c(nc(SCC(=O)Nc3ccccc3N3CCCCC3)n2C)n(C)c1=O -4.92%, CC(C)(C)Nc1nc(-c2ccccn2)nc2ccccc12 -7.74%, O=C(Nc1ccc2c(c1)OCO2)C1CC1(Cl)Cl (stereo unspecified) -5.38%, COc1ccc(-c2onc(C)c2-c2ccc3c(c2)OCCO3)c(O)c1 22.7%, CCCCn1c(N)c(N(CCC(C)C)C(=O)COC(=O)c2ccc(CC)cc2)c(=O)[nH]c1=O 9.31%, COc1ccc(Cl)cc1NC(=O)CN1CCN(C(=O)N2CCOCC2)CC1 1.52%, COC(=O)c1c(NC(=O)C(=O)N2CCCCC2)sc2c1CC(C)(C)OC2 8.07%, Cc1cc(C)n(C(=O)c2ccc(S(=O)(=O)N3CCCC3)cc2)n1 17.6%, COc1ccc2c(c1)O/C(=C\c1ccccc1O)C2=O 18%, COc1cc(C=O)ccc1Oc1nnnn1-c1ccccc1 22.8%, Cc1ccc(/C=N/NC(=O)CN2CCN(Cc3ccccc3)CC2)s1 -3.89%, COC(=O)c1ccc(/C=C2/C(=O)Oc3ccccc32)cc1 39.9%, Cc1ccc(NC(=O)Cc2nc(COC(=O)C(C)NS(=O)(=O)c3ccc(C)cc3)cs2)cc1 (stereo unspecified) 15.7%, CCOC(=O)c1cc(-c2ccccc2C)n(Cc2cc(C)no2)n1 9.65%, O=C(Nc1cccc(F)c1)NC1CCCc2ccccc21 (stereo unspecified) 30.5%, O=C(CCCC(=O)N1CCN(c2cccc(Cl)c2)CC1)c1ccccc1 29.5%, Cc1nn(-c2ccccc2)c(Cl)c1/C=C/C(=O)c1ccc(O)cc1 0.354%, O=C(CSc1ccc(-c2ccco2)nn1)Nc1cccc(F)c1 3.73%, Cc1onc(-c2ccccc2)c1C(=O)NNC(=S)NC(=O)c1ccc(F)cc1 29.6%, Cc1csc(NC(=S)Nc2cccc(Cl)c2)n1 29.1%, CC(=O)N1N=C(c2ccccc2)OC1c1cccnc1 (stereo unspecified) 7.21%, O=C(O)Cc1csc(-c2cccc(Oc3ccccc3)c2)n1 7.9% and -6.65%, COc1ccc(NC(=O)CNC(=O)Cc2ccccc2)cc1OC -6.35%, CCN(CCn1cccn1)Cc1cn[nH]c1-c1ccc(OC)cc1F 6.84%, Cc1ccc(/C=N/NC(=O)c2cc3ccccc3cc2O)o1 15.5%, COC(C[C@@H]1O[C@@H]1C(=O)[C@H](C)OCc1ccccc1)OC -17.2%, O=C(NCCCn1ccnc1)/C(=C\c1ccccc1F)NC(=O)c1ccccc1 -16.4%, COc1ccccc1CNC(=O)CCCN1C(=O)NC2(CCCC2)C1=O 6.1%, O=c1nc(N/N=C/c2ccco2)cn[nH]1 17.8%, COc1ccccc1CN(C)C(=O)C1(c2ccc(Cl)cc2)CC1 3.3%, CN(Cc1ccccc1)CC(O)COc1ccc(CNCc2cc3ccccc3s2)cc1 (stereo unspecified) -10.1%, O=C(O)C1C2C=CC(O2)C1C(=O)NCCc1cccc(Cl)c1 (stereo unspecified) -10.4%, COc1ccc(/C(N)=N/OC(=O)Oc2ccccc2)cc1 5.03%, O=C(COC(=O)c1cccc(Cl)c1)NC1CCCCCCC1 8.83%

inhibition, active:
Cc1nc(-c2ccccc2)cn2c1nc1ccccc12 40.7%, Fc1ccccc1/C=C1\CCCC2=C1Nc1ncnn1C2c1ccccc1F (stereo unspecified) 40.1%, CN(C)N1C(N)=C(C#N)C(c2ccc(Br)cc2)C2=C1CCCC2=O (stereo unspecified) 43.6%, CCCCC(=O)Nc1nc(C)c(-c2csc(Nc3ccc(Cl)cc3)n2)s1 42.5%, COc1ccc(CNC(=O)/C(C#N)=C/c2cccc(OC)c2OC)cc1 63.8%, O=C(/C=C/c1ccc(Cl)cc1Cl)NCc1ccco1 41.9%, CC(c1ccco1)N(C(=O)Nc1ccccc1)C1CCCCC1 (stereo unspecified) 48.1%, O=[N+]([O-])c1c(NCCO)cc(Sc2nc3ccccc3s2)c2nonc12 42.6%, COCCNC(=O)/C(C#N)=C/c1cccc(OCc2ccccc2)c1 52.7%, N/C(=N\OC(=O)CC1CCCCC1)c1ccccc1 49.3%, CC1CCc2sc3nc(N4CCN(CCO)CC4)n4ncnc4c3c2C1 (stereo unspecified) 40.6%, Cc1[nH][nH]c(=O)c1C(c1ccc(-c2ccc(Cl)cc2)o1)c1c(C)[nH][nH]c1=O 67.1%, Cc1ccc(/C(N)=N/OC(=O)COc2ccc(Cl)c(C)c2)cc1 41.2%, S=c1[nH]c2ccccc2c2ccccc12 40.1%
